Laboratory results reported in PubChem BioAssay (NCI).
This is part of a sample that, as a whole, favours compounds with a hit. Of some 79,000 tested, about 15% had one in any assay. Calls of active or inactive are those of the source. Cut-off read from the data, not from the text of the source: active = growth inhibition above about 70%; inactive = the rest.

Tests used:
[1] = NCI Yeast Anticancer Drug Screen. Data for the rad50 strain (AID 155);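 note: 0% = growth of vehicle-only cultures of the same strain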; conditions: S. cerevisiae rad50 strain growth inhibition, hits give high values
Outline: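 Yeast carrying a defined DNA repair defect were exposed to test compounds, and growth was compared with vehicle-treated controls to give percent inhibition.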

[2] = NCI Yeast Anticancer Drug Screen. Data for the mec2-1 strain (AID 157); conditions: S. cerevisiae mec2-1 strain, hits give high values
Outline: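 Growth inhibition is read against vehicle-treated controls after compound exposure of the mec2-1 yeast strain, which is defective in DNA damage repair or cell cycle control.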

[3] = NCI Yeast Anticancer Drug Screen. Data for the sgs1 mgt1 strain (AID 161);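 note: 0% = growth of cultures given vehicle only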; conditions: S. cerevisiae sgs1 mgt1 strain, hits give high values
Outline: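 Growth of a repair-deficient yeast mutant was monitored after compound treatment and expressed as inhibition relative to vehicle-treated cultures.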

[4] = NCI Yeast Anticancer Drug Screen. Data for the cln2 rad14 strain (AID 165);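 note: 0% = growth equal to vehicle treated cultures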; conditions: S. cerevisiae cln2 rad14 strain, hits give high values
Outline: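 Growth inhibition, relative to vehicle-treated controls, is the read-out. The test organism is a yeast strain with defined genetic alterations, cln2 rad14.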

[5] = NCI Yeast Anticancer Drug Screen. Data for the bub3 strain (AID 167); conditions: S. cerevisiae bub3 mutant strain, hits give high values
Outline: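 Compounds were applied to a genetically altered yeast strain carrying a cell-cycle control defect. Growth inhibition was scored against vehicle-treated controls.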

[6] = NCI Yeast Anticancer Drug Screen. Data for the mlh1 rad18 strain (AID 175); conditions: S. cerevisiae mlh1 rad18 strain growth inhibition, hits give high values
Outline: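 Cells of a genetically altered yeast strain, deficient in DNA damage repair, were treated with compound. Their growth was then compared with that of vehicle-treated cultures to give inhibition.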

[7] = at 5.0 µM (retest, dose inferred, filed as 0.5)
[8] = at 50.0 µM (retest, dose inferred, filed as 5.0)

Measured: growth inhibition

CC(=O)N(c1ccccc1)C(C)C
active: [5]; [8] 79%
inactive: [1]; [7] 6% | [1]; [8] 14% | [1]; at 50.0 µM -5.75% | [2]; [7] 6% | [2]; [8] 0% | [2]; at 50.0 µM -10.2% | [3]; [7] 1% | [3]; [8] 1% | [3]; at 50.0 µM -9.75% | [4]; [7] -1% | [4]; [8] -5% | [4]; at 50.0 µM 44.4% | [5]; [7] 10% | [5]; at 50.0 µM -1.65% | [6]; [7] 14% | [6]; [8] 10% | [6]; at 50.0 µM 9.8%

c1ccc(NN=C(c2ccccc2)c2ccccc2)cc1
active: [1]; [8] 76% | [1]; at 50.0 µM 94.2% | [2]; at 50.0 µM 94.3% | [3]; at 50.0 µM 95.8% | [4]; at 50.0 µM 91.8% | [5]; [8] 83% | [5]; at 50.0 µM 93.8% | [6]; [8] 91% | [6]; at 50.0 µM 95.2%
inactive: [1]; [7] -2% | [2]; [7] -17% | [2]; [8] 55% | [3]; [7] 7% | [3]; [8] 68% | [4]; [7] 1% | [4]; [8] 63% | [5]; [7] 12% | [6]; [7] 12%

CCN(CC)c1ccc(/C=C2/C[N+](C)(C)C/C(=C/c3ccc(N(CC)CC)cc3)C2=O)cc1
inactive: [1]; [7] -17% | [2]; [7] -19% | [3]; [7] -13% | [4]; [7] 4% | [5]; [7] -20% | [6]; [7] -6%
active: [1]; [8] 95% | [1]; at 50.0 µM 79.5% | [2]; [8] 91% | [2]; at 50.0 µM 78.5% | [3]; [8] 97% | [3]; at 50.0 µM 79.2% | [4]; [8] 95% | [4]; at 50.0 µM 76.5% | [5]; [8] 80% | [5]; at 50.0 µM 81.5% | [6]; [8] 96% | [6]; at 50.0 µM 82.2%

O=c1oc2ccccc2c(O)c1/C=N/C(=S)NCCc1ccccc1
inactive: [1]; [7] 29% | [1]; at 50.0 µM -11.6% | [2]; [7] 30% | [2]; at 50.0 µM -22.4% | [3]; [7] 32% | [3]; at 50.0 µM -6.05% | [4]; [7] 26% | [4]; [8] 40% | [4]; at 50.0 µM -27.8% | [5]; [7] 44% | [5]; at 50.0 µM -10.2% | [6]; [7] 32% | [6]; at 50.0 µM -5.75%
active: [1]; [8] 88% | [2]; [8] 95% | [3]; [8] 92% | [5]; [8] 96% | [6]; [8] 93%

N#CC(c1c(Cl)cccc1N1CCCCC1)N1CCCCC1 (configuration not stated)
active: [1]; [8] 75% | [1]; at 50.0 µM 86.9% | [2]; [8] 78% | [2]; at 50.0 µM 87.4% | [3]; [8] 85% | [3]; at 50.0 µM 87.6% | [4]; at 50.0 µM 80.4% | [5]; [8] 92% | [5]; at 50.0 µM 91.2% | [6]; [8] 84% | [6]; at 50.0 µM 87.7%
inactive: [1]; [7] 31% | [2]; [7] 34% | [3]; [7] 41% | [4]; [7] 30% | [4]; [8] 61% | [5]; [7] 37% | [6]; [7] 46%

Cc1c(Cl)cc2[nH]c(C(F)(F)F)nc2c1Cl
active: [2]; [8] 76% | [2]; at 50.0 µM 75.2% | [3]; [8] 79% | [3]; at 50.0 µM 71.2% | [4]; [8] 71% | [6]; [8] 72% | [6]; at 50.0 µM 70.5%
inactive: [1]; [7] 3% | [1]; [8] 66% | [1]; at 50.0 µM 63% | [2]; [7] 8% | [3]; [7] 3% | [4]; [7] 10% | [4]; at 50.0 µM 65.1% | [5]; [7] 2% | [5]; [8] 56% | [5]; at 50.0 µM 41.5% | [6]; [7] 3%

CCC/C=C1/OC(=O)C2=C[C@H]3CC[C@]21[C@]1(OC(=O)C2=C1CCC=C2)[C@H]3CCC
active: [1]; [8] 96% | [1]; at 50.0 µM 88.2% | [2]; [8] 97% | [2]; at 50.0 µM 88.9% | [3]; [8] 96% | [3]; at 50.0 µM 87.8% | [4]; [8] 96% | [4]; at 50.0 µM 86.9% | [5]; [8] 93% | [5]; at 50.0 µM 88.3% | [6]; [8] 95% | [6]; at 50.0 µM 90.5%
inactive: [1]; [7] 0% | [2]; [7] 14% | [3]; [7] 17% | [4]; [7] -6% | [5]; [7] 2% | [6]; [7] 14%

Cc1[nH]nc(C(=O)N(C)C)c1N=NN(C)C
inactive: [1]; [7] -61% | [2]; [7] -44% | [3]; [7] -43% | [4]; [7] -50% | [5]; [7] -65% | [6]; [7] -105%
active: [1]; [8] 93% | [1]; at 50.0 µM 97.8% | [2]; [8] 91% | [2]; at 50.0 µM 88.8% | [3]; [8] 88% | [3]; at 50.0 µM 82% | [4]; [8] 78% | [4]; at 50.0 µM 79.8% | [5]; [8] 83% | [5]; at 50.0 µM 79.2% | [6]; [8] 90% | [6]; at 50.0 µM 95.6%

N#CC(CC(=O)O)C(c1cccc2ccccc12)c1cccc2ccccc12 (configuration not stated)
active: [1]; [8] 99% | [1]; at 50.0 µM 99.1% | [2]; [8] 99% | [2]; at 50.0 µM 98.5% | [3]; [8] 98% | [3]; at 50.0 µM 98.8% | [4]; [8] 99% | [4]; at 50.0 µM 97.6% | [5]; [8] 99% | [5]; at 50.0 µM 98.5% | [6]; [8] 99% | [6]; at 50.0 µM 99.2%
inactive: [1]; [7] 10% | [2]; [7] 17% | [3]; [7] 4% | [4]; [7] 4% | [5]; [7] 17% | [6]; [7] 17%
